# Mdm2-MdmX inh = human Mdm2/MdmX binding inhibition; inhibition, % at 8 µM; 3% of 330,000 active; O15151+Q00987; SaOS-2 split-luciferase Mdm2/MdmX complementation, luminescence;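 active = inhibition of at least 50% at 8 µM in the primary screen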
# Target sequence (O15151 whole entry, looked up): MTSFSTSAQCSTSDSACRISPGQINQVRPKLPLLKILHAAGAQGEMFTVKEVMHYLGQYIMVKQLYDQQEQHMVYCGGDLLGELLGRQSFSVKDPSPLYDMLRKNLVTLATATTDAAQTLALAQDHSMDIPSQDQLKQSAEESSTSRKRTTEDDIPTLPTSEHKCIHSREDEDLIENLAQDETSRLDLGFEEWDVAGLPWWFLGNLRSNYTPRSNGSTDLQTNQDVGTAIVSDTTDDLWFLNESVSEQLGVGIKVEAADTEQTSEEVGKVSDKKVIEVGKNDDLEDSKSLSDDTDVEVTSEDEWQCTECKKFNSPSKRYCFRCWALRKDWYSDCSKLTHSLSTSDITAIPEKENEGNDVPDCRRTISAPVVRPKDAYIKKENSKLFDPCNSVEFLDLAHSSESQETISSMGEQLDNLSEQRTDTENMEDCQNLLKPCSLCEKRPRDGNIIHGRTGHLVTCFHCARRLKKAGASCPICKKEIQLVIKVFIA
# Target sequence (Q00987 whole entry, looked up): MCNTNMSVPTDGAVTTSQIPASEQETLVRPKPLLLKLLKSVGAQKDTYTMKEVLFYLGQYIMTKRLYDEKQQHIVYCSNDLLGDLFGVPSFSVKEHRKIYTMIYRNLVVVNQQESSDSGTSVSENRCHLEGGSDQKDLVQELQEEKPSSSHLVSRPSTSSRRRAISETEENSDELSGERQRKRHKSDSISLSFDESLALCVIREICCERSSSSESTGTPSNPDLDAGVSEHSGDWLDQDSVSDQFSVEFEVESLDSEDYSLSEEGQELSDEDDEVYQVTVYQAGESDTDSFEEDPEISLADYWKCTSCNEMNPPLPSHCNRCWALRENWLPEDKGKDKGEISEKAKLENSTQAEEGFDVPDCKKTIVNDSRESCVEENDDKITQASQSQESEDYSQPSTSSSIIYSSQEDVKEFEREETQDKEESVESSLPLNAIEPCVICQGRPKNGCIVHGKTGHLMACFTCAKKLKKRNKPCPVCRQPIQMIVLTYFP
# KKLEB cytotox = CF airway cell cytotoxicity counter-screen; activity change (cytotoxicity), % at 5 µM; 0.36% of 360,000 active; KKLEB CF airway cells viability, ATPlite luminescence, overnight; active compounds read low; cells stimulated with P. aeruginosa culture filtrate;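 active = corrected activity change at or below -50% at 5 µM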
# HSP90 inh = inhibitors of HSP90 luciferase refolding in rabbit reticulocyte lysate; luciferase refolding luminescence, 3 h; inhibition, % at 5.6 µM; 0.91% of 290,000 active; AID 1789;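 active = inhibition above the screen-wide mean plus 3 SD, computed separately per campaign, cut at about 16% in these data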;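 note: 0% = DMSO wells and 100% = 60 µM geldanamycin wells; inhibitors lower the luminescence because luciferase stays unfolded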
# CF NFkB block = blocks PAF-induced NF-kB reporter in cystic fibrosis cells; KKLEB NF-kB-GFP reporter, GFP fluorescence overnight; inhibition, % at 5 µM; 0.86% of 360,000 active; AID 588850;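 active = at least 50% inhibition at 5 µM, scaled per plate between neutral and stimulator controls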;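 note: PAF is a Pseudomonas aeruginosa culture filtrate used as stimulus; plate controls were PAF-stimulated DMSO wells for no effect and unstimulated DMSO wells for full effect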
# LGR2 antag = blocks bursicon-induced cAMP signaling via Drosophila LGR2; HEK293 LGR2, CRE-luciferase, bursicon-stimulated, 4 h; inhibition, % at 9.99 µM; 0.35% of 380,000 active; AID 720647;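 active = drop in luminescence signal, shown as inhibition above about 50% in the replicate tests, limit read from the data, passing the limit was not always enough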;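 note: agonist challenge used bursicon conditioned medium at about half maximal strength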
# Peg3 prom inh = Peg3 promoter activity inhibition. AID 588405. HeLa PEG-Prom luciferase reporter, luminescence, overnight. inhibition, % at 20 µM. 1.7% of 360,000 active;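 active = inhibition of at least 50% at 20 µM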
# Mdm2-MdmX conf = confirmation of human Mdm2/MdmX interaction inhibitors | shares compounds with Mdm2-MdmX inh | Mdm2-MdmX binding, luminescent assay | inhibition, % at 8 µM | 55% of 10,000 active | AID 489028; in the data active = inhibition above about 40%
# Full FLuc ctr = full-length luciferase inhibition in Mdm2/MdmX counter-screen. shares compounds with Mdm2-MdmX inh. SaOS-2 full-length luciferase counterscreen, luminescence. inhibition, % at 8 µM. 77% of 6,200 active;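 active = mean inhibition at 8 µM reaching about 37%, which flags the compound as non-specific, limit read from the data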;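 note: p53-null SaOS-2 cells with luciferase driven by a doxycycline-inducible promoter; compound on cells about two nights before reading with doxycycline added after day one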
# Starred values were filed as active, the others as inactive; . = no result shown. This is a sample that favours compounds with a hit; in the whole collection about 3.6% have one here.
SMILES,Mdm2-MdmX inh,KKLEB cytotox,HSP90 inh,CF NFkB block,LGR2 antag,Peg3 prom inh,Mdm2-MdmX conf,others
COCC#Cc1ccc2c(c1)O[C@H](CN(C)C(=O)C1CCC1)[C@H](C)CN([C@@H](C)CO)S2(=O)=O,.,.,.,.,16,.,.,
C[C@H](CO)N1C[C@H](C)[C@@H](CN(C)C(=O)Cc2cccnc2)Oc2cc(C3=CCCCC3)ccc2S1(=O)=O,.,.,.,.,-5,.,.,
CC(=O)C1CCC2C3CCC4=CC(=O)CCC4(C)C3(Br)C(=O)CC12C (stereo not drawn),.,4,.,0,1,12,.,
N/C(=N\OC(=O)N1CCOCC1)c1ccc(Br)cc1,100*,1,0,-11,17,-44,59*,Full FLuc ctr=134*
O=C(c1cccc(F)c1)N1CCCCN2[C@@H](CO)[C@@H](c3ccc(/C=C/c4ccccc4)cc3)[C@@H]2C1,.,.,.,.,-5,.,.,
COc1ccc(C2=Nn3c(nnc3-c3cccnc3)SC2)cc1OC,51*,-12,.,-22,.,12,22,
O=C(Nc1cccc(Cl)c1)Nc1nnc(-c2ccncc2)s1,100*,-58*,4,73*,54*,29,98*,Full FLuc ctr=56*
O=c1cccc2c1c1cc[nH]c3ccc(=O)n2c31,73*,-4,.,47,15,28,68*,Full FLuc ctr=53*
CC(C)COCC(CN(Cc1ccccc1)c1ccccc1)N1CCCC1 (stereo not drawn),60*,-6,1,11,14,11,34,
O=C(Nc1ccc(Cl)c([N+](=O)[O-])c1)Nc1nc2ccccc2s1,85*,.,0,.,.,.,40,Full FLuc ctr=85*
COc1ccc(N2C(=O)c3ccccc3S2(=O)=O)cc1,12,11,0,-4,-20,3,.,
C[C@@H]1CN([C@H](C)CO)C(=O)c2cccc(NC(=O)C3CCCCC3)c2O[C@H]1CN(C)C(=O)Nc1cccc2ccccc12,.,.,.,.,-16,.,.,
CCN(CC)CCNc1nc(-n2nc(C)cc2C)nc2sc3c(c12)CC(C)(C)OC3,61*,-16,3,13,1,3,35,
N#C/C(=C\c1c(Cl)cccc1Cl)c1nc2ccccc2o1,82*,18,-3,0,-14,11,36,
C[C@H](CO)N1C[C@H](C)[C@@H](CN(C)Cc2ccccc2C(=O)O)Oc2cc(-c3ccc(C(=O)N(C)C)cc3)ccc2S1(=O)=O,.,.,.,.,6,.,.,
CCc1nc(SCC(=O)N2CC(=O)Nc3ccccc32)c2c(C)c(C)sc2n1,39,1,-2,0,-3,40,.,
Cc1ccc(N2C(=O)c3cccc4c([N+](=O)[O-])ccc(c34)C2=O)c2cccnc12,92*,-2,3,20,24,63*,60*,Full FLuc ctr=60*
COc1ccc(S(=O)(=O)N2CCN(Cc3ccc(Cl)cc3)CC2)cc1,-3,-10,3,5,.,15,.,
Cc1noc(C)c1S(=O)(=O)Nc1ccc2c(c1)C(=O)N([C@H](C)CO)C[C@@H](C)[C@H](CN(C)C(=O)Nc1ccc3c(c1)OCO3)O2,.,.,.,.,-2,.,.,
Cc1ccc(/C=N/NC(=O)c2cc(-c3ccc(C)o3)[nH]n2)cc1,50*,-3,1,1,14,2,54*,Full FLuc ctr=50*
CCCCCCCCCn1c2c(c(=N)c3c1CCC3)CCCC2,98*,-56*,2,46,.,104*,96*,Full FLuc ctr=9
Cn1c(=O)cc(SCC(=O)Nc2ccccn2)c2ccccc21,48,.,2,.,.,.,.,
C[C@H](CO)N1C[C@H](C)[C@@H](CN(C)Cc2ccc(C(=O)O)cc2)Oc2ccc(NS(=O)(=O)c3cccs3)cc2CC1=O,.,.,.,.,1,.,.,
COc1ccc(/C=C2\SC(=S)N(CCCC(=O)Nc3ccccn3)C2=O)cc1OC,63*,-2,5,6,6,17,52*,Full FLuc ctr=76*
O=C(c1ccccc1F)N1C[C@H]2[C@@H](c3ccccc31)[C@H](CO)N2C(=O)c1ccncc1,.,.,.,.,10,.,.,
SMILES,Mdm2-MdmX inh,KKLEB cytotox,HSP90 inh,CF NFkB block,LGR2 antag,Peg3 prom inh,Mdm2-MdmX conf,others
O=C(Nc1cccc(-c2csc(Nc3ccc(Cl)cc3)n2)c1)c1cccc(C(F)(F)F)c1,58*,1,.,9,-13,-14,-6,
CC(C)(C)NC(=O)C(c1ccncc1)N(CC1CCCO1)C(=O)Cn1nnc(-c2ccc(F)cc2)n1 (stereo not drawn),22,20,-5,-19,.,-2,.,
Cc1ccc(S(=O)(=O)Nc2ccc3c(c2)C(=O)N([C@H](C)CO)C[C@@H](C)[C@H](CN(C)Cc2ccncc2)OCCCC[C@H](C)O3)cc1,.,.,.,.,2,.,.,
C[C@@H]1CN([C@@H](C)CO)S(=O)(=O)c2ccc(C#Cc3ccccc3F)cc2O[C@@H]1CN(C)CC1CC1,.,.,.,.,19,.,.,
NC(=O)CC(NC(=O)Cc1ccc(Br)cc1)c1ccc(NCc2cc(F)ccc2F)c([N+](=O)[O-])c1 (stereo not drawn),55*,-36,.,5,-12,23,-10,
COc1cc(C2=NOC(C(=O)NCc3ccc(F)cc3)C2)cc(OC)c1OC (stereo not drawn),61*,-34,-2,38,-3,17,58*,Full FLuc ctr=83*
Cc1ccc(NC(=O)COc2ccc(/C=C3/SC(=Nc4ccccc4)N(Cc4cccnc4)C3=O)cc2)cc1,51*,0,1,-10,.,15,10,
COc1ccc(CN(C)C[C@@H]2OCc3cn(nn3)CCCC(=O)N([C@H](C)CO)C[C@@H]2C)cc1,.,.,.,.,13,.,.,
C[C@@H]1CN([C@H](C)CO)C(=O)c2cc(NS(C)(=O)=O)ccc2O[C@@H]1CN(C)C(=O)Nc1ccc(C(F)(F)F)cc1,.,.,.,.,-3,.,.,
O=S(=O)(N/N=C\c1c(F)cccc1Cl)c1ccc(Cl)cc1,19,12,4,-14,.,4,.,

# Bioassay records: PubChem BioAssay, several laboratories
